# Reference: PubChem BioAssay (NCATS)
# Records with an inconclusive call do not appear. A number with no mark means an inactive call. Activity calls are given as the source filed them. The call rests on the fitted dose curve; in most records, active means well fitted cell-killing curve with a large enough effect; inconclusive means small, poorly fitted or top-dose-only effect, or effect the other way; inactive means no such curve, though single readings can be large or run the other way.
# Experiment: Quantitative High-Throughput drug screen in 47 multiple myeloma cell lines against the NCATS MIPE library collection: KMS11_JCRBsus cell viability assay (AID 1919873); further: nearly all actives have a fitted effect of over 50% in size;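 on viability (% of control): 100% = DMSO-only wells and 0% = media-only wells without cells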
# Conditions: KMS11 myeloma viability, CellTiter-Glo ATP luminescence, 48 h; series mostly up to 45.8 µM
# How it was run: (§1)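 Readout: median RLU from CellTiter-Glo after 5 min at room temperature. Preceding step was 48 h drug treatment of 500 cells/well at 37 °C, 5% CO2, with DMSO-only and media-only control wells.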
# Potency means the concentration at half of the fitted maximal effect.
SMILES,Potency,viability (% of control)
Cc1cc(O)c2c(c1)C(=O)c1cccc(O)c1C2=O,inactive,
CCC(C(=O)O)C1CCC(C)C(C(C)C(O)C(C)C(=O)C(CC)C2OC3(C=CC(O)[C@@]4(CC[C@](C)(C5CC[C@@](O)(CC)C(C)O5)O4)O3)C(C)CC2C)O1 (some centres not stated),3720 nM (active),
CC(=O)[C@]1(O)Cc2c(O)c3c(c(O)c2[C@@H](O[C@H]2C[C@H](N)[C@@H](O)[C@H](C)O2)C1)C(=O)c1ccccc1C3=O,264 nM (active),
COc1cc(C=CC(=O)CC(=O)C=Cc2ccc(O)c(OC)c2)ccc1O,8550 nM (active),
CC(C)(C)[C@H](NC(=O)c1ccc(N)c(Cl)c1)C(=O)N1CCC[C@@H]1C(=O)N[C@H](C#N)CC(=O)O,,102% [at 3.51 µM]
Cn1cnc(=N)c2[nH]cnc21,93.5 nM (active),
COc1ccc2c(c1OC)C(=O)OC2[C@H]1c2c(cc3c(c2OC)OCO3)CCN1C (some centres not stated),26.4 nM (active),
C[C@@H]1CC[C@@]2(OC1)OC1CC3C4CC=C5CC(O)CCC5(C)C4CCC3(C)C1[C@@H]2C (some centres not stated),inactive,
COc1ccc(S(=O)(=O)Nc2cccnc2Nc2ccc(O)cc2)cc1,41.8 nM (active),
C=C(C)[C@@H]1CC[C@]2(C(=O)O)CC[C@]3(C)[C@H](CC[C@@H]4[C@@]5(C)CC[C@H](O)C(C)(C)[C@@H]5CC[C@]43C)[C@@H]12,inactive,
C[C@H](CCC(=O)O)[C@H]1CC[C@H]2[C@@H]3[C@H](O)C[C@@H]4C[C@H](O)CC[C@]4(C)[C@@H]3CC[C@]12C,inactive,
CCOc1cc2ncc(C#N)c(Nc3ccc(OCc4ccccn4)c(Cl)c3)c2cc1NC(=O)C=CCN(C)C,14800 nM (active),
c1cc(CN2CCCNCCNCCCNCC2)ccc1CN1CCCNCCNCCCNCC1,inactive,
C=CC(=O)N1CCc2ccc(-n3c(=O)ccc4cnc5ccc(-c6cnn(C)c6)cc5c43)cc21,418 nM (active),
N#CNC(=NCCCCCCOc1ccc(Cl)cc1)Nc1ccncc1,2.6 nM (active),
C[C@H]1COc2c(N3CCN(C)CC3)c(F)cc3c(=O)c(C(=O)O)cn1c23,inactive,
Oc1cc(-c2nc(-c3ccccc3)[nH]c2-c2ccncc2)ccc1Cl,14800 nM (active),
O=c1[nH]c(=O)n([C@H]2C[C@@H](O)[C@@H](CO)O2)cc1C=CBr,inactive,
CN(C)CCN1C(=O)c2cccc3cc(N)cc(c23)C1=O,16600 nM (active),
COC(=O)[C@H](CCCN=C(N)N)NS(=O)(=O)c1ccc(C)cc1,inactive,
COc1cc([C@@H]2c3cc4c(cc3[C@@H](O[C@@H]3O[C@@H]5CO[C@@H](c6cccs6)O[C@@H]5[C@H](O)[C@@H]3O)[C@H]3COC(=O)[C@H]23)OCO4)cc(OC)c1O,1320 nM (active),
CCOC(=O)[C@H](CCc1ccccc1)N[C@@H](C)C(=O)N1[C@@H](C(=O)O)C[C@H]2CCC[C@@H]21,6620 nM (active),
CC(C)c1cnn2c(NCc3ccccc3)cc(NCCCCCCN)nc12,26400 nM (active),
O=C(CCCCCCC(=O)Nc1cccnc1)NO,5900 nM (active),
COc1cc([C@@H]2c3cc4c(cc3[C@H](O)[C@H]3COC(=O)[C@@H]23)OCO4)cc(OC)c1OC,29.6 nM (active),
NC(=O)N1CCC(CC(=O)N2CCC([C@H]3c4ncc(Br)cc4CCc4cc(Cl)cc(Br)c43)CC2)CC1,10500 nM (active),
C[C@H](NCc1ccc(OCc2cccc(F)c2)cc1)C(N)=O,7430 nM (active),
O=C(c1ccc(F)cc1)N1CCC[C@H](c2nc(-c3ccc(F)cc3)no2)C1,inactive,
COc1cccc2c1C(=O)c1c(O)c3c(c(O)c1C2=O)C[C@@](O)(C(=O)CO)C[C@@H]3O[C@H]1C[C@H](N)[C@H](OC2CCCCO2)[C@H](C)O1 (some centres not stated),2640 nM (active),

# Experiment: Quantitative High-Throughput drug screen in 47 multiple myeloma cell lines against the NCATS MIPE library collection: KMS28BM_JCRB cell viability assay (AID 1919874); further: nearly all actives have a fitted effect of over 35% in size
# Conditions: CellTiter-Glo ATP, 48 h; series mostly up to 45.8 µM
# How it was run: as §1
row,SMILES,Potency
1,Cc1cc(O)c2c(c1)C(=O)c1cccc(O)c1C2=O,inactive
2,CCC(C(=O)O)C1CCC(C)C(C(C)C(O)C(C)C(=O)C(CC)C2OC3(C=CC(O)[C@@]4(CC[C@](C)(C5CC[C@@](O)(CC)C(C)O5)O4)O3)C(C)CC2C)O1 (some centres not stated),6620 nM (active)
3,CC(=O)[C@]1(O)Cc2c(O)c3c(c(O)c2[C@@H](O[C@H]2C[C@H](N)[C@@H](O)[C@H](C)O2)C1)C(=O)c1ccccc1C3=O,148 nM (active)
4,COc1cc(C=CC(=O)CC(=O)C=Cc2ccc(O)c(OC)c2)ccc1O,10800 nM (active)
5,Cn1cnc(=N)c2[nH]cnc21,46.9 nM (active)
6,COc1ccc2c(c1OC)C(=O)OC2[C@H]1c2c(cc3c(c2OC)OCO3)CCN1C (some centres not stated),20.9 nM (active)
7,C[C@@H]1CC[C@@]2(OC1)OC1CC3C4CC=C5CC(O)CCC5(C)C4CCC3(C)C1[C@@H]2C (some centres not stated),inactive
8,C#C[C@]1(O)CC[C@@H]2[C@@H]3CCC4=CC(=O)CC[C@@H]4[C@H]3CC[C@@]21CC,inactive
9,COc1ccc(S(=O)(=O)Nc2cccnc2Nc2ccc(O)cc2)cc1,33.2 nM (active)
10,C=C(C)[C@@H]1CC[C@]2(C(=O)O)CC[C@]3(C)[C@H](CC[C@@H]4[C@@]5(C)CC[C@H](O)C(C)(C)[C@@H]5CC[C@]43C)[C@@H]12,inactive
11,CC(=O)OCC(=O)[C@@]1(O)CC[C@H]2[C@@H]3CCC4=CC(=O)CC[C@]4(C)[C@@H]3C(=O)C[C@@]21C,inactive
12,CC(=O)SCC(Cc1ccccc1)C(=O)NCC(=O)OCc1ccccc1 (configuration not stated),11800 nM (active)
13,c1cc(CN2CCCNCCNCCCNCC2)ccc1CN1CCCNCCNCCCNCC1,inactive
14,C=CC(=O)N1CCc2ccc(-n3c(=O)ccc4cnc5ccc(-c6cnn(C)c6)cc5c43)cc21,2960 nM (active)
15,N#CNC(=NCCCCCCOc1ccc(Cl)cc1)Nc1ccncc1,105 nM (active)
16,C[C@H]1COc2c(N3CCN(C)CC3)c(F)cc3c(=O)c(C(=O)O)cn1c23,inactive
17,O=c1[nH]c(=O)n([C@H]2C[C@@H](O)[C@@H](CO)O2)cc1C=CBr,inactive

row,SMILES,Potency
1,COC[C@H](NC(=O)c1cnc(C)s1)C(=O)N[C@@H](COC)C(=O)N[C@@H](Cc1ccccc1)C(=O)[C@@]1(C)CO1,41.8 nM (active)
2,CN(C)CCN1C(=O)c2cccc3cc(N)cc(c23)C1=O,16600 nM (active)
3,CCNC(=O)Nc1ccc(-c2nc3c(c(N4CCOC[C@H]4C)n2)CCN(C2COC2)C3)cc1,526 nM (active)
4,COC(=O)[C@H](CCCN=C(N)N)NS(=O)(=O)c1ccc(C)cc1,inactive
5,COc1cc([C@@H]2c3cc4c(cc3[C@@H](O[C@@H]3O[C@@H]5CO[C@@H](c6cccs6)O[C@@H]5[C@H](O)[C@@H]3O)[C@H]3COC(=O)[C@H]23)OCO4)cc(OC)c1O,1320 nM (active)
6,CCOC(=O)[C@H](CCc1ccccc1)N[C@@H](C)C(=O)N1[C@@H](C(=O)O)C[C@H]2CCC[C@@H]21,5900 nM (active)
7,CC(C)c1cnn2c(NCc3ccccc3)cc(NCCCCCCN)nc12,20900 nM (active)
8,O=C(CCCCCCC(=O)Nc1cccnc1)NO,4180 nM (active)
9,COc1cc([C@@H]2c3cc4c(cc3[C@H](O)[C@H]3COC(=O)[C@@H]23)OCO4)cc(OC)c1OC,41.8 nM (active)
10,O=c1ccn([C@@H]2O[C@H](CO)[C@H](O)[C@@H]2F)c(=O)[nH]1,inactive
11,NC(=O)N1CCC(CC(=O)N2CCC([C@H]3c4ncc(Br)cc4CCc4cc(Cl)cc(Br)c43)CC2)CC1,20900 nM (active)
12,CC(C)NC[C@@H](C(=O)N1CCN(c2ncnc3c2[C@H](C)C[C@H]3O)CC1)c1ccc(Cl)cc1,2960 nM (active)
13,C[C@H](NCc1ccc(OCc2cccc(F)c2)cc1)C(N)=O,5900 nM (active)
14,O=C(c1ccc(F)cc1)N1CCC[C@H](c2nc(-c3ccc(F)cc3)no2)C1,inactive
15,COc1cccc2c1C(=O)c1c(O)c3c(c(O)c1C2=O)C[C@@](O)(C(=O)CO)C[C@@H]3O[C@H]1C[C@H](N)[C@H](OC2CCCCO2)[C@H](C)O1 (some centres not stated),1660 nM (active)
16,Nc1nc(N)c2nc(-c3cccc(O)c3)c(-c3cccc(O)c3)nc2n1,20900 nM (active)
